The values below come from PubChem BioAssay.

Test [1] concerns Plasmodium falciparum Sir2 (PF13_0152, Sir2A). In words: Plasmodium falciparum Sir2A binding compounds – biochemical, small-molecule microarray, 635 nm fluorescence, primary screen (AID 1098).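 Further: score merges spot fluorescence intensity with its signal-to-noise ratio.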 The conditions noted are these: fluorescence 635 nm, higher = more signal.
Test [2] can be described thus: probe aDKK1 binding to arrayed compounds – biochemical, biotinylated probe, 635/667 nm fluorescence, primary screen (AID 1099).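 Further: score merges 667nm spot fluorescence with signal to noise across triplicate slides; reference of the scale not given here.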 The following applies: small-molecule microarray, higher = more signal.
The nature of test [3]: probe aCHRDL2 binding to arrayed compounds – biochemical, biotinylated probe, 635/667 nm fluorescence, primary screen (AID 1100). The conditions noted are these: small-molecule microarray, higher = more signal.
The nature of test [4]: change in splice reporter luminescence, either direction, cell-based, HEK293, spliceosome inhibition project, primary screen (AID 1101).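 Further: HEK293 cells carrying a splicing-competent luciferase reporter gene; test concentration not given here.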 The following applies: HEK293 splicing luciferase reporter, 24 h, higher = more signal, called active from +8 up or from −8 down. In general terms: A reporter such as luciferase makes a cellular process visible.
For test [5], the target named is Fibroblast growth factor 10 (Homo sapiens) (UniProt O15520). Briefly: compounds binding fibroblast growth factor 10 – biochemical, small-molecule microarray, 635 nm fluorescence, primary screen (AID 1102). The conditions noted are these: FGF10 binding, fluorescence 635 nm, higher = more signal.
In test [6] the test system is glycogen synthase kinase-3 (GSK3A per assay name; protocol says GSK3B). In words: compounds binding glycogen synthase kinase-3 – biochemical, small-molecule microarray, 635 nm fluorescence, GSK3A, primary screen (AID 1103). Further: the record names both GSK3A and GSK3B. The conditions noted are these: fluorescence 635 nm, higher = more signal.
The target of test [7] is Epidermal growth factor receptor (Homo sapiens) (UniProt P00533). In words: compounds binding epidermal growth factor receptor – biochemical, small-molecule microarray, 635 nm fluorescence, primary screen (AID 1104).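 Further: score merges 667 nm emission intensity with spot signal to noise over triplicate slides.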 The following applies: EGFR binding, higher = more signal.
The target of test [8] is Follistatin-related protein 3 (Homo sapiens) (UniProt O95633). Briefly: compounds binding follistatin-related protein 3 – biochemical, small-molecule microarray, 635 nm fluorescence, primary screen (AID 1105).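 Further: score merges emission near 667 nm and signal to noise per printed spot across three slides.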 The following applies: FSTL3 binding, higher = more signal.
The target in test [9] is Dickkopf-related protein 1 (Homo sapiens) (UniProt O94907). In words: small molecules binding DKK1 protein – biochemical, small-molecule microarray, 635 nm fluorescence scan, primary screen (AID 1106).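 Further: score merges emission near 667 nm with signal to noise over three replicate slides.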 The conditions noted are these: higher = more signal.
Test [10] concerns Inhibin beta A chain (activin A). Briefly: small molecules binding activin A – biochemical, small-molecule microarray, 635 nm fluorescence scan, primary screen (AID 1107).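 Further: mouse activin A protein probed at 4.33 µg/mL on printed slides; score merges bound-protein fluorescence near 667 nm with spot signal-to-noise.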 The conditions noted are these: INHBA, higher = more signal.

Calls of active or inactive are those of the source.

Sequence of Dickkopf-related protein 1 (Homo sapiens) (O94907 whole entry, looked up): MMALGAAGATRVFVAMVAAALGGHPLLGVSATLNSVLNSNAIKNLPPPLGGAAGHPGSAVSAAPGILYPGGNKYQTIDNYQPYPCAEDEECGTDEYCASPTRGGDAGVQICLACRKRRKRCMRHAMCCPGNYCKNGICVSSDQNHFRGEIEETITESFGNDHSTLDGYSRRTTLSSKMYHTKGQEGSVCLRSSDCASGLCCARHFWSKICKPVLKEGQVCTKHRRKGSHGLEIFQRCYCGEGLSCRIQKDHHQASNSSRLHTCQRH
Sequence of Epidermal growth factor receptor (Homo sapiens) (P00533 whole entry, looked up): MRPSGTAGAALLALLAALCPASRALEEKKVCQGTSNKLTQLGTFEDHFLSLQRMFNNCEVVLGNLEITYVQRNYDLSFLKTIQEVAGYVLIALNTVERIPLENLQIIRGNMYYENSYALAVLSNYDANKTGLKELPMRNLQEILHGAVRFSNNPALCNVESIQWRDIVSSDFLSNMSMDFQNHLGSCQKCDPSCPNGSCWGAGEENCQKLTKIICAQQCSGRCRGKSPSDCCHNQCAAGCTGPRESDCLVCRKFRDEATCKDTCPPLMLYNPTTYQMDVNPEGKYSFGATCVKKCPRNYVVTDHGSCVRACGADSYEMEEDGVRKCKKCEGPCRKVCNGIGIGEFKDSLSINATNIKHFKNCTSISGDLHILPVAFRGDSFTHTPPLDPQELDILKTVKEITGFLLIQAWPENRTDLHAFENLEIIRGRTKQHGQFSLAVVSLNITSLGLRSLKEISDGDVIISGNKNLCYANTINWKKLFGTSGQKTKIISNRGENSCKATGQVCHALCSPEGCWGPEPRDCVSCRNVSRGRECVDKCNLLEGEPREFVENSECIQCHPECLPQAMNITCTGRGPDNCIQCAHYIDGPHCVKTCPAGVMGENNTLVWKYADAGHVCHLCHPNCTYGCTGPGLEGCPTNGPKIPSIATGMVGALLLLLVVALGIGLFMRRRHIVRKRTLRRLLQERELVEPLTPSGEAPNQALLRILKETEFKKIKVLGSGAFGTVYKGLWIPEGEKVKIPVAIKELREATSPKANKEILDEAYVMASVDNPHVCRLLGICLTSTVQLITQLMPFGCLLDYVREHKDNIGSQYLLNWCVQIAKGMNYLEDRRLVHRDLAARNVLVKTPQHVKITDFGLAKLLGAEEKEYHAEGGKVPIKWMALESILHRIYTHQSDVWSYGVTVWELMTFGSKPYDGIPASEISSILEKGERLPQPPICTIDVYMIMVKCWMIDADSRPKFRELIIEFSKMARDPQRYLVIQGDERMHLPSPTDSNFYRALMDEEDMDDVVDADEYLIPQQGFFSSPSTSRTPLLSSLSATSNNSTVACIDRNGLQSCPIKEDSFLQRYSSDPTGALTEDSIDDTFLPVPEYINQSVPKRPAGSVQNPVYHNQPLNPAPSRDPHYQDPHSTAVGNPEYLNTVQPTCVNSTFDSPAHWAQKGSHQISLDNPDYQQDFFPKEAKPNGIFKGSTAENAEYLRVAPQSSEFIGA
Sequence of Fibroblast growth factor 10 (Homo sapiens) (O15520 whole entry, looked up): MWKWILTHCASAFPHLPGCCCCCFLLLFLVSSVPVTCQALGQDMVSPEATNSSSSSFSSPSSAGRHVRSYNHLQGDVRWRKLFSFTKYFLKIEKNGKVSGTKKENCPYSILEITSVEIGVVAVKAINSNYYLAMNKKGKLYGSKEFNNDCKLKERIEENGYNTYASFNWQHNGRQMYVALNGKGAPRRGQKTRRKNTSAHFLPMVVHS
Sequence of Follistatin-related protein 3 (Homo sapiens) (O95633 whole entry, looked up): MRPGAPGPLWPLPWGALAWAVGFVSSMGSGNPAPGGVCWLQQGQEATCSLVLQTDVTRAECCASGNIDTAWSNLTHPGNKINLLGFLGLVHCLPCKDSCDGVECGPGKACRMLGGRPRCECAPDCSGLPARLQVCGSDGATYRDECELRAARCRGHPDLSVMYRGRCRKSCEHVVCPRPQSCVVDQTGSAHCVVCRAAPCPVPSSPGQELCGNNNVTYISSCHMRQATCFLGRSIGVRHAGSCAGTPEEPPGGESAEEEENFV

For `O=C(O)[C@H]1C[C@H]2C(=O)NCC(=O)N2[C@H]1c1ccc(O)cc1`, the composite z-score in test [1] was 0.237; in test [2], -0.248; in test [3], -0.346; in test [5] it was 0.413; in [6], 0.504; in [7], -0.213. Also, the composite z-score in test [8] was 0.845; in [9] it was 0.681; in test [10], 0.23. Moreover, the z-score in test [4] was -0.821 (inactive).
Consider `CC(C)C[C@@H]1NC(=O)[C@@H]2C[C@H](C(=O)NCCCCCC[N+](C)(C)C)[C@H](c3ccc(O)cc3)N2C1=O`, for which the composite z-score in test [1] is 1.38; in test [2], 0.026; in [3], 0.0989; in test [5], 0.623; in test [6] it was 1.21; in test [7], 0.29. The figures for the composite z-score in test [8], in [9] and in test [10] were 0.706, 0.977 and 0.987, respectively. For the same molecule, in test [4], the z-score was 0.00513 (inactive).
`COCCOC(=O)N1C(=O)[C@@]2(c3ccccc31)[C@H](C(=O)Nc1nc3ccccc3s1)[C@H]1C(=O)O[C@H](c3ccccc3)[C@H](c3ccccc3)N1[C@@H]2c1ccc(OCCO)cc1`: the composite z-score in [1] stood at 1.11; in test [2] it was 0.186; in [3] it was 0.54; in [5], 1.26; in [6], 1.3; in test [7], 0.331. In addition, the composite z-score was 1.11 in test [8], 0.427 in test [9] and 0.464 in test [10]. Moreover, in test [4], the z-score is -0.128 (inactive).
Turning to `COCCOC(=O)N1C(=O)[C@@]2(c3cc(C#CCC(C(=O)OC)C(=O)OC)ccc31)[C@H](C(=O)N1CCN(c3ncccn3)CC1)[C@H]1C(=O)O[C@H](c3ccccc3)[C@H](c3ccccc3)N1[C@@H]2c1ccc(OCCO)cc1`, the composite z-score in [1] was 1.56; in test [2], -0.0747; in test [3], 0.0277; in test [5] it was 0.699; in test [6], 1.1; in [7], 0.275. In addition, the composite z-score in test [8] is 0.626; in test [9] it was -0.0047; in test [10], 0.149. The z-score in test [4] is -0.923 (inactive).
As for `CCOC(=O)C[C@H]1[C@H](OC(=O)c2ccc(-c3ccccc3)cc2)[C@@H](NC(=O)Cc2ccc(OC)cc2)c2cc(OCCCO)ccc2N1C(=O)c1ccc2ccccc2n1`, the composite z-score in [1] is 0.042; in test [2] it was 0.593; in test [3], 0.294; in test [5] it was 0.181; in [6] it was 0.267; in test [7] it was -0.127. Further, the figures for the composite z-score in test [8], in [9] and in test [10] were 0.367, 0.0289 and 0.827, respectively. In [4], the z-score was -1.05 (inactive).
Take `COc1ccc([Si](C)(C)[C@H]2[C@H](CC(=O)N(CCO)Cc3ccccc3)O[C@@]3(C(=O)N(Cc4cccc(N5CCC5=O)c4)c4ccccc43)[C@@H]2C)cc1`: the composite z-score in test [1] stood at 1.32; in test [2] it was 0.122; in test [3], 0.0014; in [5] it was 0.697; in test [6], 0.599; in test [7], 0.4. In addition, the composite z-score in test [8] amounted to 0.893; in [9], 0.696; in test [10] it was 0.928. Besides, the z-score in test [4] was -2.18 (inactive).
On to `Cc1ccc(S[C@]2(C(=O)NCC(C)C)CC(=O)N(Cc3ccccc3Cl)[C@@H]2c2ccc(CO)cc2)cc1`, for which the composite z-score is -0.248 in test [1]; 0.254 in test [2]; 0.94 in [3]; -0.756 in test [5]; -1.15 in test [6]; -1 in test [7]. Further, the results for the composite z-score in test [8], in test [9] and in test [10] were -2.05, -1.77 and -0.544, respectively. For the same molecule, in test [4], the z-score was 0.35 (inactive).
As to `CC(C)c1ccc(NN2C(C(O)c3cccc(O)c3)C=CC3C(=O)N(c4ccccc4)C(=O)C32)cc1` (stereo not given), the composite z-score in test [1] worked out at 0.996; in test [2], 0.808; in test [3], 0.835; in test [5], 1.39; in test [6], 1.27; in test [7], 0.373. Besides, the composite z-score in [8] was 1.05; in [9], -0.0143; in [10], -0.251. Moreover, in test [4], the z-score was 0.689 (inactive).
With `O=C1O[C@H](c2ccccc2)[C@H](c2ccccc2)N2[C@H]1[C@@H](C(=O)O)[C@]1(C(=O)Nc3ccc(C#CC4=CCCCC4)cc31)[C@H]2c1ccc(OCCO)cc1`, the composite z-score in [1] was 1.43; in test [2], -0.211; in [3], -0.701; in test [5], 1.25; in test [6], 1.28; in [7] it was 0.58. The composite z-score came to 1.42 in test [8], 0.765 in [9] and 0.302 in [10]. Moreover, the z-score in test [4] was -0.248 (inactive).
Take `C=CCN1C(=O)[C@]2(O[C@H](CCO)[C@@H]([Si](C)(C)c3ccc(OC)cc3)[C@@H]2C)c2cc(NC(=O)[C@H](C)O)ccc21`: the composite z-score in test [1] was 1.45; in test [2] it was -0.191; in test [3], -0.159; in [5], 1.27; in test [6] it was 0.984; in test [7] it was -0.191. Moreover, the composite z-score was 0.267 in [8], 0.0607 in test [9] and 0.197 in test [10]. In addition, the z-score in test [4] was -1.26 (inactive).
On to `Cc1cc(C)c(C(O)C2C=CC3C(=O)N(c4ccccc4)C(=O)C3N2Nc2ccc(C#N)cc2)c(C)c1` (stereo not given), for which the composite z-score amounted to 0.586 in [1]; 1.05 in test [2]; 1.24 in [3]; 1.27 in test [5]; 1.22 in test [6]; 0.283 in [7]. Further, the composite z-score in [8] was 1.22; in test [9], -0.0911; in test [10], 0.7. The z-score in test [4] was 0.757 (inactive).
In the case of `COc1ccc(C(O)C2C=CC3C(=O)NC(=O)C3N2Nc2ccccn2)cc1OCc1ccccc1` (stereo not given), the composite z-score is 0.524 in [1]; 0.0679 in test [2]; 0.668 in [3]; -0.0457 in test [5]; 0.13 in test [6]; 0.208 in [7]. Further, the composite z-score in [8] was 0.187; in [9], -0.236; in test [10], 0.557. Moreover, the z-score in [4] is 1.04 (inactive).
As to `O=C1OCCC=C[C@H]2OC34C=CCN(Cc5ccccc5)C(=O)[C@H]3N(CCCCCO)C(=O)[C@@H]4C12` (stereo not given in full), the composite z-score was 1.96 in [1]; -0.285 in [2]; 0.672 in test [3]; -0.779 in test [5]; 1.06 in test [6]; -0.744 in test [7]. For the same molecule, the composite z-score in test [8] was -0.595; in test [9], -1.19; in test [10] it was 0.141. In test [4], the z-score is -0.34 (inactive).
For the molecule `C=C(CCCC)/C(=C/C[C@H](OC(C)=O)c1ccc(CO)o1)c1cnc2ccccc2c1`, the composite z-score in test [1] was 1.11; in test [2] it was -0.179; in test [3] it was -0.531; in test [5], 1.35; in [6], 1.21; in test [7], 0.497. Moreover, the composite z-score in [8] is 1.49; in [9], 0.601; in test [10] it was 1.69. For the same molecule, the z-score in [4] is -0.276 (inactive).
Take `CCOC(=O)C[C@H]1[C@H](OC(=O)c2ccccc2-c2ccccc2)[C@@H](NC(=O)Cc2ccc(OC)cc2)c2cc(OCCCO)ccc2N1C(=O)c1ccccc1`: the composite z-score in test [1] was -0.394; in test [2] it was -0.236; in test [3], -0.0402; in test [5], 0.225; in test [6], -1.28; in test [7] it was 0.192. The composite z-score in test [8] is -0.0572; in test [9], 0.232; in [10], 0.34. In addition, the z-score in test [4] was -0.258 (inactive).
As for `CN1C=C(C(=O)OCCS(C)(=O)=O)C(C(=O)OCCS(C)(=O)=O)=CC(CCCO)=CC1C1CC1` (stereo not given), the composite z-score in test [1] is -0.274; in [2], -0.209; in test [3], -0.0925; in test [5] it was 0.428; in test [6] it was -0.256; in test [7], -0.14. Besides, the composite z-score is 0.0695 in test [8], -0.596 in [9] and -0.0932 in test [10]. Besides, the z-score in test [4] is 0.788 (inactive).
